Our source for the Potency values is PubChem BioAssay (NCATS).

Assay [1] has as its target Aldehyde dehydrogenase, mitochondrial (Homo sapiens) (UniProt P05091). In words: qHTS for Inhibitors of the Aldehyde Dehydrogenase Family (ALDH2) Primary screen (AID 2061308). Further: nearly all actives have a fitted effect of over 55% in size. For orientation: In qHTS, concentration-response curves come from the screen itself.
Assay [2] has as its target Retinaldehyde dehydrogenase 3 (Homo sapiens) (UniProt P47895). Kind of assay: qHTS for Inhibitors of the Aldehyde Dehydrogenase Family (ALDH1A3) Primary screen (AID 2061315).

Structures are written as SMILES. Records with an inconclusive call do not appear. A call without a number means that no potency is given here. The source made the active and inactive calls. The call rests on the fitted dose curve; in most records, active means well fitted curve in the direction sought with a large enough effect; inconclusive means small, poorly fitted or top-dose-only effect, or another doubt; inactive means no such curve, though single readings can be large; an effect the other way counts as inactive or inconclusive.

In the case of `C=C1C(=O)OC2C1CCC1(C)C(O)CC=C(C)C21` (stereo not drawn), the Potency result in assay [1] and in assay [2] was “inactive” each time.

For the compound `CC(C)C[C@@H]1NC(=O)[C@@H](Cc2ccccc2)NC(=O)C(CCCCCC(=O)C2CO2)NC(=O)[C@@H]2CCCCN2C1=O` (stereo partly drawn), the Potency result in assay [1] and in assay [2] was “inactive” in each case.

With `CCOc1ccc(CCNC(=O)Cc2ccccc2)cc1OCC`, the Potency entry in assay [1] and in assay [2] was “inactive” in each case.

Turning to `O=C(OCC#CCSc1nnc(-c2cccc3ccccc23)o1)c1cc(F)c(F)c(F)c1`, the Potency entry in assay [1] and in assay [2] was “inactive” each time.

Consider `O=C(Nc1cc(C(F)(F)F)ccc1Cl)[C@H](O)CCc1ccccc1`, for which the Potency result in assay [1] and in assay [2] was “inactive” in each case.

Turning to `O=Cc1ccc(N2CCN(S(=O)(=O)c3ccc4c(c3)CC(=O)N4)CC2)cc1`, the Potency entry in assay [1] and in assay [2] was “inactive” throughout.

With `C[C@@H]1C[C@@H](O)[C@@]23CO[C@@H](O)[C@@H]2CCC[C@@H]3[C@@]12C[C@@H](c1ccoc1)OC2=O`, the Potency entry in assay [1] and in assay [2] was “inactive” throughout.

Consider `COc1cc(F)c(S(=O)(=O)N2CCCN(S(=O)(=O)c3ccc4c(c3)OCCO4)CC2)c(F)c1`, for which the Potency result in assay [1] and in assay [2] was “inactive” throughout.

Turning to `CCN(CC)CCCCn1c(-c2ccccc2)nc2c(N3CCOCC3)nc(C)nc21`, the Potency entry in assay [1] and in assay [2] was “inactive” in each case.

Regarding `COC(=O)c1ccccc1C(=O)Nc1nc(-c2ccccc2)cs1`, the Potency entry in assay [1] and in assay [2] was “inactive” throughout.

`CC(C)(C)OC(=O)NCCCNc1ncnc2ccc(-c3ccc4c(c3)OCO4)cc12`: the Potency entry in assay [1] and in assay [2] was “inactive” in each case.

For the compound `COc1ccc2c(=O)n3nc(Nc4cccc(N5CCN(C)CC5)c4)sc3nc2c1`, the Potency result in assay [1] and in assay [2] was “inactive” throughout.

On to `COc1cc(OC)cc(-c2ccc3c(-c4ccc(F)cc4)[nH]nc3n2)c1`, for which the Potency result in assay [1] and in assay [2] was “inactive” each time.

`Cc1ccccc1NC(=O)CN1C(=O)N/C(=C\c2cccn2-c2cccc(C(=O)O)c2)C1=O`: the Potency entry in assay [1] and in assay [2] was “inactive” in each case.
